Results: PubChem BioAssay (Tox21)
Results filed as inconclusive are left out. Active and inactive are the calls of the source. Unless noted, calls come from the whole dose curve; as a rule, active = well fitted curve in the direction sought with a large enough effect in the repeat runs; inconclusive = weak or mixed curves; inactive = no such curve, though single readings can be large; an effect the other way counts as inactive or inconclusive.

Assays:
[1] = qHTS assay to identify small molecule antagonists of the androgen receptor (AR) signaling pathway using the MDA cell line in the presence of 0.5 nM R1881 - cell viability counter screen (AID 1259242); note: nearly all actives have a fitted effect of over 45% in size
Procedure, shortened: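 Live-cell protease fluorescence, CellTiter-Fluor, 30 min at 37C. Cells: MDA-kb2, 3,000/well, preincubated 5 hr. Compounds plus 0.5 nM R1881 final, 16 hr, 37C, 0% CO2.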

[2] = target: Androgen receptor (Homo sapiens) (UniProt P10275); test: qHTS assay to identify small molecule antagonists of the androgen receptor (AR) signaling pathway using the MDA cell line in the presence of 0.5 nM R1881 (AID 1259243); note: nearly all actives have a fitted effect of over 50% in size
Chain of Androgen receptor (Homo sapiens) (P10275 whole entry, looked up): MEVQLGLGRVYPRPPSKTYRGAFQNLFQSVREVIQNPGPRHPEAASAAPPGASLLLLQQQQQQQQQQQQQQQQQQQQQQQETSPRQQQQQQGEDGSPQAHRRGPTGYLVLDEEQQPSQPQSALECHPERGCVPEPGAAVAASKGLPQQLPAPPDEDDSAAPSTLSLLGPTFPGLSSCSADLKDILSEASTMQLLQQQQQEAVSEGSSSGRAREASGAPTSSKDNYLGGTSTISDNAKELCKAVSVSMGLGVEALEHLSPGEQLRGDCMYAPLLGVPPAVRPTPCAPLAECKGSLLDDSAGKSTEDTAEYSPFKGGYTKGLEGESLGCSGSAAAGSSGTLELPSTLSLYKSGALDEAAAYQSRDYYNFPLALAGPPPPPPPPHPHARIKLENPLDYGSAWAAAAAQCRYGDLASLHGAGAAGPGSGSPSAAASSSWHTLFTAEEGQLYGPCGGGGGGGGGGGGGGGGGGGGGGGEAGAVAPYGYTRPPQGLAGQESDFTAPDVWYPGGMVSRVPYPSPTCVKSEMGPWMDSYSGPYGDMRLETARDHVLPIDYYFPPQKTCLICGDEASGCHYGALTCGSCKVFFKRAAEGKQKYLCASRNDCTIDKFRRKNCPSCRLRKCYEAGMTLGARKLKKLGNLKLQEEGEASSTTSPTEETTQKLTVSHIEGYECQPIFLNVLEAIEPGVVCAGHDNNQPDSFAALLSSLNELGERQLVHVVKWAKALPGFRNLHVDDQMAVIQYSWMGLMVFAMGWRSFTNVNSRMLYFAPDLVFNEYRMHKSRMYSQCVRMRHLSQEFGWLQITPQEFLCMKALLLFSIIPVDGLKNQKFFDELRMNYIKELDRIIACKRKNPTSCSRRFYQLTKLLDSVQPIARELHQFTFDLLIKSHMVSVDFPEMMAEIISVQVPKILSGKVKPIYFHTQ
Procedure, shortened: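 MDA-kb2, MMTV-luc (AR/GR elements); 3,000 cells/well; cpd + 0.5 nM R1881 final; 16 hr 37C, 0% CO2; ONE-Glo 30 min RT; luminescence.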

[3] = target: Estrogen receptor (Homo sapiens) (UniProt P03372); test: qHTS assay to identify small molecule antagonists of the estrogen receptor alpha (ER-alpha) signaling pathway using the BG1 cell line in the presence of 0.1 nM 17-beta-estradiol (AID 1259244); note: nearly all actives have a fitted effect of over 50% in size
Chain of Estrogen receptor (Homo sapiens) (P03372 whole entry, looked up): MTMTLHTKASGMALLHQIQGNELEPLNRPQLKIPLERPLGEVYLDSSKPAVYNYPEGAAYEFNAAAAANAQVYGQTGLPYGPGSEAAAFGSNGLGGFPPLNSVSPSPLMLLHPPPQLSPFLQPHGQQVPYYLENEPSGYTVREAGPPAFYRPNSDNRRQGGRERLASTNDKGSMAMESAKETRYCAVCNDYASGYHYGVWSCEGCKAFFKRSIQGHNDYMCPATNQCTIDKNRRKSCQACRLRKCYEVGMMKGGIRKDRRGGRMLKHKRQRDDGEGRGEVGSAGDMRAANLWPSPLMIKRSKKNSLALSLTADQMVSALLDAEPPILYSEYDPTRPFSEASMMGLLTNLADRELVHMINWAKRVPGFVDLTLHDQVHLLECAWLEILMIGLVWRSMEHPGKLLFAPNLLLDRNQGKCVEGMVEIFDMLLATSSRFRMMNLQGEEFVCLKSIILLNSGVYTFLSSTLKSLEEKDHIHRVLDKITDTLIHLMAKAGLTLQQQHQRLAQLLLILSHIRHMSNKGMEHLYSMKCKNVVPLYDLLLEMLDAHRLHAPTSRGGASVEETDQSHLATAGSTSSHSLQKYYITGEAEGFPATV
Procedure, shortened: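 Luminescence after ONE-Glo (30 min, room temperature) measured ERE-luciferase activity in VM7Luc4E2 cells treated 22 h with compound and 0.1 nM final 17beta-estradiol as stimulator.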

[4] = qHTS assay to identify small molecule HDAC inhibitors (AID 1259364);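 note: wild-type HCT-116 cells with endogenous class I/II HDAC activity; top concentration of the series differs between compounds; nearly all actives have a fitted effect of over 45% in size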
Procedure, shortened: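 HCT-116 (wild type), 1,500 cells/well, overnight; compound 2 hr 37C 5% CO2; HDAC-Glo I/II reagent 30 min RT; luminescence readout.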

[5] = qHTS assay to identify small molecule HDAC inhibitors - cell viability counter screen (AID 1259365); note: series mostly up to about 92 µM; nearly all actives have a fitted effect of over 50% in size
Procedure, shortened: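 HCT-116 wild-type, overnight attachment; 2hr drug exposure, 37C; CellTiter-Glo luminescent ATP readout after 30min RT.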

[6] = qHTS assay to identify small molecule agonists of the sonic hedgehog signaling (Shh) pathway - cell viability counter screen (AID 1259366); note: nearly all actives have a fitted effect of over 50% in size
Procedure, shortened: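 Compounds in DMSO were pin-transferred onto 3T3 Gli1-Luc cells that had settled 4hr; plates then stood 24hr at 37C and 5% CO2. One hour before the end, CellTiter-Fluor was added and fluorescence recorded.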

[7] = qHTS assay to identify small molecule antagonists of the sonic hedgehog signaling (Shh) pathway - cell viability counter screen (AID 1259367); note: nearly all actives have a fitted effect of over 55% in size
Procedure, shortened: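 Viability was read by CellTiter-Fluor fluorescence in the same wells, reagent added 23 hr into compound treatment and incubated 1 hr at 37C. The 3T3 Gli1-Luc reporter cells (2,000/well) received conditioned medium after compound and ran 24 hr.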

[8] = qHTS assay to identify small molecule agonists of the sonic hedgehog signaling (Shh) pathway (AID 1259368; calls by dose curve;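 note: NIH/3T3-derived 3T3Gli1-Luc cells carrying a stable Gli1-driven firefly luciferase reporter; series mostly up to about 92 µM; nearly all actives have a fitted effect of over 15% in size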)
Procedure, shortened: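 Read-out: firefly luciferase luminescence from a Gli1 response element reporter stably integrated in NIH/3T3-derived 3T3Gli1-Luc cells, measured 30 min at room temperature after reagent addition. Compound exposure lasted 24 hr at 37 C, 5% CO2.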

[9] = qHTS assay to identify small molecule antagonists of the sonic hedgehog signaling (Shh) pathway (AID 1259369; calls by dose curve; note: nearly all actives have a fitted effect of over 45% in size)
Procedure, shortened: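 Luminescence readout: firefly Luc under Gli1 response element in 3T3Gli1-Luc cells (NIH/3T3 clone). Antagonist mode, stimulation by conditioned medium; compound exposure 24hr at 37 C, 5% CO2.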

[10] = target: Estrogen receptor beta (Homo sapiens) (UniProt Q92731); test: qHTS assay to identify small molecule agonists of the estrogen receptor beta (ER-beta) signaling pathway (AID 1259377; active = well fitted activation curve with a large enough effect in the signal ratio in the repeat runs, not every such curve was filed as active; the % refers to the signal ratio)
Chain of Estrogen receptor beta (Homo sapiens) (Q92731 whole entry, looked up): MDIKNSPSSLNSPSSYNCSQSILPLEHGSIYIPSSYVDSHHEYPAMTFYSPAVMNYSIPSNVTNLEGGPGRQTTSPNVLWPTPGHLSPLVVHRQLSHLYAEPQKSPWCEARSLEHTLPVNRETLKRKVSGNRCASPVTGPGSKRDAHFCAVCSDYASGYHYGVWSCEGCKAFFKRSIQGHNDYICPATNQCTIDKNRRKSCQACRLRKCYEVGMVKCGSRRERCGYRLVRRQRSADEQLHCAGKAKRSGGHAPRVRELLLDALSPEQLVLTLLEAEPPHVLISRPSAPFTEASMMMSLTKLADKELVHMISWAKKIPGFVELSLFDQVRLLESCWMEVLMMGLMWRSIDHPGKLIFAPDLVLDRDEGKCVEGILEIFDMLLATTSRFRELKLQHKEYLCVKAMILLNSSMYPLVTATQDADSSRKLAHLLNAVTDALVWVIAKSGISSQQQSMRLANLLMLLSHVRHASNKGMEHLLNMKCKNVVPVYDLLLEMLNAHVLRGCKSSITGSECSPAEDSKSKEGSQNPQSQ
Procedure, shortened: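 qHTS in ER-beta-UAS-bla HEK293T cells: 6 hr settling, then 16 hr compound at 37C, then LiveBLAzer substrate 2 h at RT before fluorescence reading.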

[11] = target: Estrogen receptor beta (Homo sapiens) (UniProt Q92731); test: qHTS assay to identify small molecule antagonists of the estrogen receptor beta (ER-beta) signaling pathway (AID 1259378; active = well fitted inhibition curve with a large enough effect in the signal ratio in the repeat runs, not every such curve was filed as active; the % refers to the signal ratio)
Procedure, shortened: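 Antagonist mode: compounds added to beta-lactamase reporter HEK293T ER-beta-UAS cells stimulated with E2 (1nM final), 16 hr at 37C. LiveBLAzer B/G FRET substrate, 2 hours room temperature, fluorescence read-out.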

[12] = qHTS assay to identify small molecule agonists of the androgen receptor (AR) signaling pathway in the presence of an antagonist - cell viability counter screen (AID 1259379);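 note: MDA-kb2 human breast cancer cells carrying an MMTV luciferase reporter; series mostly up to about 92 µM; nearly all actives have a fitted effect of over 25% in size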
Procedure, shortened: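 Viability counter screen: CellTiter-Fluor fluorescence, measured in the same wells as the luciferase read-out. MDA-kb2 cells, 3,000/well, with nilutamide at 3.0uM final and compounds at 15 concentrations, 16 hr at 37C, 0% CO2.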

[13] = qHTS assay to identify small molecule agonists of the estrogen receptor beta (ER-beta) signaling pathway - cell viability counter screen (AID 1259380); note: nearly all actives have a fitted effect of over 30% in size
Procedure, shortened: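 Luminescence read-out (CellTiter-Glo, 30 min, room temp) taken in the same wells as the beta-lactamase reporter assay; ER-beta-UAS-bla HEK293T cells exposed to DMSO-dissolved compounds for 16 hr at 37C in 2% charcoal-stripped FBS medium.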

[14] = qHTS assay to identify small molecule agonists or antagonists of the thyroid stimulating hormone receptor (TSHR) signaling pathway - wild type cell line counter screen (AID 1259384; calls by dose curve)
Procedure, shortened: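 Counter screen in untransfected Hek293: compounds (15-point titration, triplicate) plus phosphodiesterase inhibitor Ro20-1724 added after 18 h plating; 30 min RT. Intracellular cAMP via competitive d2/cryptate immunoassay, 1 h incubation.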

[15] = target: Thyrotropin receptor (Homo sapiens) (UniProt P16473); test: qHTS assay to identify small molecule antagonists of the thyroid stimulating hormone receptor (TSHR) signaling pathway (AID 1259385; calls by dose curve; note: nearly all actives have a fitted effect of over 20% in size)
Chain of Thyrotropin receptor (Homo sapiens) (P16473 whole entry, looked up): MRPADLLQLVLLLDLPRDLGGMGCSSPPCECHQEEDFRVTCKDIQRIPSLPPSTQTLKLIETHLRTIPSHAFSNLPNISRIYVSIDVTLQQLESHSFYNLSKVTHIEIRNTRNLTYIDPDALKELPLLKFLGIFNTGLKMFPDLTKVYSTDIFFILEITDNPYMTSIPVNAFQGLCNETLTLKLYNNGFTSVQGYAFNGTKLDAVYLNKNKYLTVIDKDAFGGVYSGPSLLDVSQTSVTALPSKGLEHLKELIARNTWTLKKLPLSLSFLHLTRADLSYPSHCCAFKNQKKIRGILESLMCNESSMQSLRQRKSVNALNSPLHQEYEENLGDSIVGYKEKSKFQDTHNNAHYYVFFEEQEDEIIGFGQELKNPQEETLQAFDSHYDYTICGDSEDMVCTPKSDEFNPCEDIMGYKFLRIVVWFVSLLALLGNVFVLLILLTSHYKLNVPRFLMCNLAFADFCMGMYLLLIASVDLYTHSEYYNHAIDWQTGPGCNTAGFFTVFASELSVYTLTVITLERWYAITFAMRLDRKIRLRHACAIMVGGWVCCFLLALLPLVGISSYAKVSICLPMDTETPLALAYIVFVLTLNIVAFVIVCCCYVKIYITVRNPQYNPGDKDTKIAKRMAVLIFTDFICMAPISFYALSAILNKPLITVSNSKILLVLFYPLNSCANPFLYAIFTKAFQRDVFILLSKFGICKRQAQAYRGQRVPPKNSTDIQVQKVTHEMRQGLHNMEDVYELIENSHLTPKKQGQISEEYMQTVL
Procedure, shortened: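 Antagonist mode: compound-treated TSHR-expressing HEK293 cells were stimulated with 1.5 ng/mL TSH (final) in presence of Ro20-1724 for 30 min at RT. HTRF cAMP detection after 1 h; each compound tested at 15 concentrations, triplicate.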

[16] = qHTS assay to identify small molecule agonists of the estrogen receptor alpha (ER-alpha) signaling pathway in the presence of an antagonist - cell viability counter screen (AID 1259386);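 note: series mostly up to about 92 µM; cells exposed to compounds for 22 h at 37 °C before the viability read; nearly all actives have a fitted effect of over 30% in size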
Procedure, shortened: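 Read-out: CellTiter-Fluor fluorescence after 1hr reagent incubation, measured in the same wells as the luciferase readout. VM7Luc4E2 cells were exposed to 15 compound concentrations with 10.0nM ICI-182,780 for 22hr at 37C.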

[17] = qHTS assay to identify small molecule antagonists of the estrogen receptor beta (ER-beta) signaling pathway - cell viability counter screen (AID 1259382);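 note: HEK293T cells carrying ER-beta-UAS-bla reporter stimulated with estradiol; series mostly up to about 92 µM; nearly all actives have a fitted effect of over 55% in size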
Procedure, shortened: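 Luminescent ATP read-out (CellTiter-Glo, 30 min, RT) taken in the same wells as the bla reporter assay. HEK293T ER-beta-UAS-bla cells in 2% charcoal-stripped FBS were exposed to compounds with 1nM E2 for 16 hr at 37C.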

[18] = target: Estrogen receptor (Homo sapiens) (UniProt P03372); test: qHTS assay to identify small molecule agonists of the estrogen receptor alpha (ER-alpha) signaling pathway in the presence of an antagonist (AID 1259383; calls by dose curve; note: top concentration of the series differs between compounds; nearly all actives have a fitted effect of over 15% in size)
Procedure, shortened: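 Luciferase luminescence (ONE-Glo, 30min at room temperature) measured in VM7Luc4E2 cells after 22hr compound exposure at 15 concentrations, with 10.0nM ICI-182,780 final present; cells express endogenous ER-alpha and carry four EREs upstream of luciferase.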

[19] = target: Androgen receptor (Homo sapiens) (UniProt P10275); test: qHTS assay to identify small molecule agonists of the androgen receptor (AR) signaling pathway in the presence of an antagonist (AID 1259381; calls by dose curve; note: nearly all actives have a fitted effect of over 15% in size)
Procedure, shortened: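 Luciferase read-out (ONE-Glo, 30min room temperature) in MDA-kb2 MMTV-reporter cells; agonist mode run in presence of AR antagonist nilutamide, 3.0uM final. Compounds tested as 15-point series, 16hr exposure at 37C, 0% CO2.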
% is set by controls: 0 for no effect and ±100 for the full control effect.

C=C/C=C/C=C/CCCCC
inactive: viability change, negative = cytotoxic [1] -0.871% [at 19 µM] | activity, negative = inhibition [2] 3% [at 19 µM] | activity change, negative = inhibition [3] -0.135% [at 19 µM] | activity change, negative = inhibition [4] -2.93% [at 19 µM] | activity change, negative = cytotoxicity [5] -0.499% [at 19 µM] | viability change, negative = cytotoxic [6] -4.32% [at 19 µM] | viability change, negative = cytotoxic [7] -2.58% [at 19 µM] | activity change [8] -0.134% [at 18.9 µM, active compounds read high] | activity change, negative = inhibition [9] -23.5% [at 19 µM] | activation [10] -0.263% [at 19 µM] | activity, negative = inhibition [11] -14.6% [at 19 µM] | activity change, negative = cytotoxicity [12] 1.29% [at 19 µM] | activity change, negative = cytotoxicity [13] -7.99% [at 19 µM] | cAMP activity change [14] 0.413% [at 18.9 µM] | activity change, negative = inhibition [15] 1.23% [at 19 µM] | activity change, negative = cytotoxicity [16] -2.67% [at 19 µM]

COc1ccccc1C=O
inactive: Potency [1] | Potency [2] | Potency [3] | Potency [4] | Potency [5] | Potency [6] | Potency [7] | Potency [8] | Potency [9] | Potency [11] | Potency [12] | Potency [13] | Potency [17] | outcome [14] | Potency [15] | Potency [16]

CC1CCCCC1
inactive: Potency [1] | Potency [2] | Potency [3] | Potency [4] | Potency [5] | Potency [6] | Potency [7] | Potency [8] | Potency [9] | Potency [10] | Potency [11] | Potency [12] | Potency [13] | Potency [17] | Potency [18] | outcome [14]

CCC(C)c1ccccc1 (centres undefined)
inactive: Potency [1] | Potency [2] | Potency [3] | Potency [4] | Potency [5] | Potency [6] | Potency [7] | Potency [8] | Potency [9] | Potency [12] | Potency [13] | Potency [19] | Potency [17] | Potency [18] | outcome [14] | Potency [15]

Cc1cccc(N(C)C)c1
inactive: Potency [1] | Potency [2] | Potency [3] | Potency [4] | Potency [5] | Potency [6] | Potency [7] | Potency [8] | Potency [9] | Potency [11] | Potency [12] | Potency [13] | Potency [19] | Potency [17] | Potency [18] | outcome [14] | Potency [15] | Potency [16]

CCc1c(Br)c(Br)c(Br)c(Br)c1Br
inactive: Potency [1] | Potency [2] | Potency [3] | Potency [4] | Potency [5] | Potency [6] | Potency [7] | Potency [8] | Potency [9] | Potency [10] | Potency [11] | Potency [12] | Potency [13] | Potency [17] | Potency [18] | Potency [16]

C/C=C/CO
inactive: Potency [1] | Potency [2] | Potency [3] | Potency [4] | Potency [5] | Potency [6] | Potency [7] | Potency [8] | Potency [9] | Potency [11] | Potency [12] | Potency [13] | Potency [17] | Potency [18] | outcome [14] | Potency [15] | Potency [16]

O=c1cccc[nH]1
inactive: Potency [1] | Potency [2] | Potency [3] | Potency [4] | Potency [5] | Potency [6] | Potency [7] | Potency [8] | Potency [9] | Potency [10] | Potency [11] | Potency [12] | Potency [13] | Potency [19] | Potency [17] | Potency [18] | outcome [14] | Potency [15] | Potency [16]
